# Results published in paper PMC4336329 (PLoS ONE, 2015).
# About 14,000 (4.5%) of roughly 310,000 compounds showed an effect of 50% or more. The effect is printed as a negative number. The sample holds strong results, similar compounds and a random draw of the others, so the mix is not that of the screen.
# Target: human ether-à-go-go-related gene (hERG) potassium channel (human, UniProt Q12809)
# Assay: primary screen, population patch clamp on CHO cells stably expressing hERG; higher = less effect of the substance
# 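Note: peak tail current of the secondary pulse compared with the same well before compound.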
# Sequence of human ether-à-go-go-related gene (hERG) potassium channel (Q12809 whole entry, looked up): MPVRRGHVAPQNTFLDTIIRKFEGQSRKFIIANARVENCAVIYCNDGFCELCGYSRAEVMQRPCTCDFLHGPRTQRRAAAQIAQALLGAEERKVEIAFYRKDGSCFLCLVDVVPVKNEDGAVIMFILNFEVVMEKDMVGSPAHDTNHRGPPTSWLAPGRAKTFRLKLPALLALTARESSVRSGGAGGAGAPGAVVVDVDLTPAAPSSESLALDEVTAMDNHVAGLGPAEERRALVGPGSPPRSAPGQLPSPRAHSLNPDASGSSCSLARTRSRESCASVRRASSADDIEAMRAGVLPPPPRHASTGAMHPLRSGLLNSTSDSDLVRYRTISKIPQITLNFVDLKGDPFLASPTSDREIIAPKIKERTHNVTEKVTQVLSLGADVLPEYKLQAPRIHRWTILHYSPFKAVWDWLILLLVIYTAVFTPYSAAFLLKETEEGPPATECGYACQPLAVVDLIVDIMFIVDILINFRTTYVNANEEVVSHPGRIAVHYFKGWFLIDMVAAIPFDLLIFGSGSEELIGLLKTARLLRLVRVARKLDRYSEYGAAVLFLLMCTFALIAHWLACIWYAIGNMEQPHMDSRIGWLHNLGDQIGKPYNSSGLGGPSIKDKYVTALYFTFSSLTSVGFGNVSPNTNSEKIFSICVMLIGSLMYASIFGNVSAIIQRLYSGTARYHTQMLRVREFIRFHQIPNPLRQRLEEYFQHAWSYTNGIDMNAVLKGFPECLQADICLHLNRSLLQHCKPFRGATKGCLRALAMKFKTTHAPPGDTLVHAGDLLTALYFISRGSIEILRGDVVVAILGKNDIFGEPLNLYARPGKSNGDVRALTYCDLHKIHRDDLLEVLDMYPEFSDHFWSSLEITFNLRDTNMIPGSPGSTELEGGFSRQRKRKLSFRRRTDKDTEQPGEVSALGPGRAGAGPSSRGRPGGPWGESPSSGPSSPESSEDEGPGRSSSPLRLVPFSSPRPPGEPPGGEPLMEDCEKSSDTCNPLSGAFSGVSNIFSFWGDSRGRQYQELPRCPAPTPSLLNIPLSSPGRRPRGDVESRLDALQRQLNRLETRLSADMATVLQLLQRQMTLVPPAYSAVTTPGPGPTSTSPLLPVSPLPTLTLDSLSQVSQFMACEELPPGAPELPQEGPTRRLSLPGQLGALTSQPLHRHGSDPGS
row,SMILES,"hERG current change (%, negative = inhibition) at 10uM [%]"
1,O=C(O)c1cccc(S(=O)(=O)N2CCC(n3nnc4cc(C(F)(F)F)ccc43)CC2)c1,20.7
2,CCN(C(=O)COC(=O)c1cc([N+](=O)[O-])ccc1N1CCOCC1)c1ccccc1,-34.3
3,Cc1ccccc1C(=O)N1CCN(c2ccc([N+](=O)[O-])c(N3CCOCC3)c2)CC1,-16.3
4,Cc1cc(C(C)(C)C)c(OC(=O)[C@@H]2OC(c3ccccc3)=C[C@H]2c2ccccc2)c(C(C)(C)C)c1,7.58
5,CCc1ccc(C(=O)/C=C/NCc2ccc(F)cc2)cc1,-4.74
6,O=[N+]([O-])c1ccccc1Oc1ccc(S(=O)(=O)N2CCOCC2)cc1,-63.8
7,O=C(NCCCN1CCOCC1)C1CCN(S(=O)(=O)c2cccc(C(F)(F)F)c2)CC1,-9.45
8,Cc1ccsc1C(=O)C1CCCN(Cc2cc(F)ccc2-n2cccn2)C1 (stereo not drawn),-82.9
9,COc1ccc(CCNC(=O)c2c(N)n(CCN3CCOCC3)c3nc4ccccc4nc23)cc1,-0.58
10,NC(=O)c1ccc(NC(=O)COc2ccc(-n3cnnn3)cc2)cc1,-4.26
11,CCOC(=O)c1cc(-c2ccccc2)sc1NC(=O)COC(=O)c1cccc(S(N)(=O)=O)c1,10.2
12,O=C(c1ccc(S(=O)(=O)c2ccccc2Cl)c([N+](=O)[O-])c1)N1CCN(Cc2ccccc2)CC1,-25.3
13,CNC(=S)NC1CC2CCCC(C1)N2Cc1ccccc1OC (stereo not drawn),-10.1
14,Cc1ccc(S(=O)(=O)N2CCN(c3ccccc3)CC2)cc1,13
15,CCCc1nc(SCc2cccnc2)c2c(=O)n(C)c(=O)n(C)c2n1,-57.3
16,Br.O=C(CN1C2=NCCN2c2ccccc21)c1cccs1,-31.3
17,COc1ccc(CN(C)CC(=O)c2c(N)n(Cc3ccccc3)c(=O)n(C)c2=O)c(OC)c1,-66.1
18,CC1CCc2sc(C(=O)NCC(C)(C)N3CCOCC3)cc2C1 (stereo not drawn),-32.6
19,CC(=O)N(CCc1cccc(C)c1)Cc1cc2ccc(C)cc2[nH]c1=O,-19.7
20,CCc1noc(C)c1C(=O)N1CCCC(CCC(=O)NCc2ccc(F)c(F)c2)C1 (stereo not drawn),-0.135
21,O=C(N/N=C\c1ccc(F)cc1)c1ccc(Cn2cc(Br)c([N+](=O)[O-])n2)o1,-59.9
22,N=c1c(C(=O)NCC2CCCO2)cc2c(=O)n3ccccc3nc2n1Cc1cccnc1 (stereo not drawn),-72.9
23,Fc1ccc(C(c2nnnn2Cc2ccccc2)N2CCSCC2)cc1 (stereo not drawn),-2.85
24,CCOC(=O)c1c(NC(=S)Nc2ccc(Cl)cc2)sc2c1CCN(C)C2,-74.2

row,SMILES,"hERG current change (%, negative = inhibition) at 10uM [%]"
1,O=C(O)COc1ccc(Cl)cc1Cl,7.53
2,O=C([O-])C(CCCCNS(=O)(=O)c1ccc(F)cc1)NS(=O)(=O)c1ccc(F)cc1.[K+] (stereo not drawn),20.3
3,COc1ccc(CCC(=O)NCCS(=O)(=O)N2CCN(c3ccccc3)CC2)cc1,-36.6
4,COc1cc(C(=O)N2CCN(C(=O)C(Cc3cc(C)ccc3C)NC(C)=O)CC2)cc(OC)c1OC (stereo not drawn),-14.4
5,O=C(Nc1ccc2ccccc2c1)c1ccc(Cl)cc1Cl,31
6,COc1ccc(NS(=O)(=O)c2cccc(NC(=O)NC3CCCCC3)c2)cc1,-4.21
7,O=C(CCC1N=C2c3ccccc3N=C(SCc3cccc(Cl)c3)N2C1=O)NCc1ccco1 (stereo not drawn),-42.2
8,CC(C)c1nc2oc3c(N(C)CCO)ncnc3c2c2c1CCC2,-28.1
9,CN(C)c1ccc(/C=C/C=C/c2sc3ccccc3[n+]2C)cc1.[O-][Cl+3]([O-])([O-])[O-],-42.6
10,COc1ccc(/C=N\N=C(N)N)cc1.O=[N+]([O-])O,-1.01
11,CCOC(=O)c1cc(S(=O)(=O)NCCc2ccccc2)cn1C,2.98
12,CN1C(=O)c2ccccc2Sc2ccc(NC(=O)NC3CC3)cc21,-11
13,CCC(CC)c1nnc(NC(=O)C2CC(=O)N(CCc3ccc(OC)c(OC)c3)C2)s1 (stereo not drawn),-0.537
14,CCCc1c(C)nc(N2CCN(c3ccccc3OC)CC2)[nH]c1=O,25.2
15,CCN(CC)c1ncnc2sc(C(=O)N3CCN(c4ccccc4)CC3)c(C)c12,-50.2
16,O=C(NCc1ccco1)Nc1ccc2snnc2c1,2.51
17,CC(=O)C[C@H]1c2ccccc2S(=O)(=O)N1c1ccccc1,23
18,COc1ccc(CCNc2cc(C)nc3c(-c4ccc(Cl)cc4)c(C)nn23)cc1OC,15.5
19,O=C1N=C(N2CCOCC2)S/C1=C/c1cccs1,-5.52
20,CCOC(=O)C(Sc1ncn[nH]1)c1ccccc1 (stereo not drawn),-3.76
21,CC1CN(CCOc2cccc(Oc3ccccc3)c2)CC(C)O1.O=C(O)C(=O)O (stereo not drawn),5.01
22,Brc1ccc(-c2cnc(-c3cccs3)o2)cc1,-3
23,O=C1Nc2ccccc2N(O)N1c1ccc(S(=O)(=O)N2CCCCCC2)cc1,1.75
24,O=C(O)CN=C1CC(c2ccccc2)CC(=O)/C1=C(/O)CCCN1C(=O)c2ccccc2C1=O (stereo not drawn),1.09

row,SMILES,"hERG current change (%, negative = inhibition) at 10uM [%]"
1,O=S(=O)(c1ccccc1)c1nc(-c2ccco2)oc1NCCCN1CCOCC1,-6.01
2,CCOC(=O)CCc1c(C(=O)OCC)[nH]c(CC)c1C(=O)OCc1ccccc1,-17.2
3,O=C(Nc1ccccc1N1CCN(C(=O)c2ccccc2)CC1)c1cccc(Cl)c1,-67.8
4,COC(=O)CCC(=O)N1CCCC(N2CCN(c3ccc(OC)cc3)CC2)C1 (stereo not drawn),-1.47
5,CCOC(=O)c1c(NC(=O)CSc2nnc(Cc3csc(N)n3)n2C)sc(C)c1C,-51.8
6,Cc1cc(C)n2nc(C(=O)N/N=C/c3ccccc3C)nc2n1,4.85
7,COc1cccc(N(CC(=O)NC2CCCC2)C(=O)CCC(=O)Nc2cc(C)on2)c1,-16.4
8,O=[N+]([O-])c1cc(Cl)ccc1Nc1ccccc1,9.85
9,O=C(c1ccco1)N1CCN(Cc2nnc(-c3ccccc3)o2)CC1,-55.5
10,CCN(C(=O)COC(=O)c1ccc(C)c(S(=O)(=O)N2CCOCC2)c1)C1CCS(=O)(=O)C1 (stereo not drawn),1.32
11,CCCCc1ccc(N=N/C(C(=O)Nc2ccccc2OC)=C(/C)O)cc1,-8.51
12,O=C(O)C(=O)/C(=C\c1ccccc1)c1ccc2ccccc2n1,13.9
13,CCOC(=O)C1=C(C)Nc2nc(SC)nn2C1c1ccc(C(=O)OC)cc1 (stereo not drawn),5.26
14,O=C(NCC(c1cccnc1)N1CCN(c2ccc(F)cc2)CC1)OCc1ccccc1 (stereo not drawn),-56.8
15,CCN(CC)CCNc1ncnc2c1sc1nc(N3CCOCC3)c3c(c12)CCCC3,-32.8
16,Cc1c(Cl)cccc1NC(=O)c1cc(-c2ccco2)on1,-0.802
17,CCOc1ccc(OCC(=O)NCCc2nc3ccccc3[nH]2)cc1,-34.6
18,CCOC(=O)c1c(O)c2ccccc2oc1=O,-18.7
19,CCOC(=O)N1CCN(CCC(=O)Nc2ccc(OC(F)(F)F)cc2)CC1,-63.3
20,COc1cccc(NC(=O)C(Cc2ccccc2)n2cccc2)c1 (stereo not drawn),-17
21,CN1CCN(Cc2nnc(-c3ccccc3)o2)CC1,22.7
22,Cc1ccc(CN2CCN(Cc3cn[nH]c3-c3cccc(F)c3)CC2CCO)o1 (stereo not drawn),-25.8
23,Cc1c(C(=O)N2CCN(c3ccc(F)cc3)CC2)sc2nc(-c3ccccc3)cn12,-13.4
24,CNC(=S)Nc1ccc([N+](=O)[O-])cc1,11.9

row,SMILES,"hERG current change (%, negative = inhibition) at 10uM [%]"
1,Cc1ccc2c(c1)N(CCC(=O)NCCN1CCOCC1)C(=O)CO2,-2.16
2,Cc1ccc(OCCCN(C)C)c(Br)c1,-20.6
3,COc1ccc(N2CCN(CCCNC(=O)C(=O)c3c(C)[nH]c4ccccc34)CC2)cc1,-53.3
4,O=C(NC1CCCCC1)C(c1ccco1)N(Cc1cccnc1)C(=O)C1COc2ccccc2O1 (stereo not drawn),-18.8
5,C=CCn1cnc2c(c1=O)c1nc3ccccc3nc1n2/N=C/c1cc(OC)c(OC)c(OC)c1,-22.1
6,CCN(CCCNC(=O)Cn1ncc2c([nH]c3ccccc32)c1=O)Cc1ccccc1,-67
7,COc1ccc(NC(=O)CC(C)CC(=O)NCc2ccccc2)c(OC)c1 (stereo not drawn),-0.642
8,Cn1c(CCN2CCOCC2)nc2cc(NC(=O)COc3ccccc3)ccc21,-15.1
9,COC(=O)C1CCN(C(=O)Nc2ccccc2)CC1,24.3
10,Cc1ccc(-n2c(SCC(=O)Nc3cc(S(=O)(=O)N4CCOCC4)ccc3Cl)nc3ccccc3c2=O)cc1,2.71
11,COc1cc(/C=C2/C(=O)ON=C2C)ccc1OCc1ccccc1F,2.22
12,Cc1ccccc1NC(=S)N(CCN(C)C)C(C)c1ccccn1 (stereo not drawn),-8.78
13,CC1(C)CC2CC(C)(CN2S(=O)(=O)c2cccc(C(=O)OCC(N)=O)c2)C1 (stereo not drawn),-7.62
14,CCOc1cc(/C=N/NC(N)=O)cc(Br)c1OCC(=O)Nc1ccccc1C,-65.7
15,Brc1ccc(CSc2ccc3nnc(-c4ccccn4)n3n2)cc1,-67.1
16,COc1ccc(N(CC(=O)O)S(=O)(=O)c2ccc(OC)c(OC)c2)cc1,-29.6
17,COC(=O)c1ccc(NS(=O)(=O)c2ccc(SC)cc2)cc1,-2.34
18,COc1ccccc1NC(=O)CSc1nc2c(sc3ccccc32)c(=O)n1CCN(C)C.Cl,11.5
19,CCOc1cc(CN2CCN(CCc3ccccc3)C(CCO)C2)ccc1OC (stereo not drawn),-66.5
20,CCn1nc(C)cc1C(=O)N1CCCC(C(=O)c2ccc(OC)cc2C)C1 (stereo not drawn),3.32
21,COc1ccc(SCCN2CCN(CC(C)C)CCC2=O)cc1,-42.9
22,FC(F)Sc1ccc(-n2cc(-c3ccc(Cl)cc3)[n+]3c2CCC3)cc1.[Br-],-74.3
23,CN1C[C@H](CNC(=O)OCc2ccccc2)C[C@@H]2c3cccc4c3c(cn4C)C[C@H]21,-61.9
24,O=C(N/N=C/c1cc([N+](=O)[O-])ccc1O)c1cc(-c2ccccc2)nc2ccccc12,12.3
